TGFb inhibitor = blocks TGF-b signaling. HepG2 CAGA-GFP TGF-b/SMAD3 reporter, GFP fluorescence, 18 h; TGF-beta stimulated, 500 pg/mL final. hit rate 1.2% among 410,000. Potency, µM (highest dose often 46.1 µM), inactives show top-dose activity, negative = inhibition, actives largely listed as inhibitors; further: on the % scale 0 is the no-effect control and ±100 the full control effect; nearly all actives have a fitted effect of over 65% in size
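HEPG2 CAGA-GFP cells (1000/well, DMEM with 1% FBS) were pre-incubated 2 h at 37 degrees C, given compound by pin tool, then stimulated with TGF-beta at 500 pg/mL final for 18 h before per-cell GFP fluorescence imaging.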
KB-V1 cytotox = kills drug-selected multidrug resistant KB-V1 cells; KB-V1 MDR cells viability, CellTiter-Glo, 72 h; Potency, µM (series often up to 46.1 µM), hits mostly cytotoxic; hit rate 3.4% among 400,000; AID 1347076; further: on the % scale 0 is the no-effect control and ±100 the full control effect; nearly all actives have a fitted effect of over 60% in size
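KB-V1, DMEM (no phenol red) + 10% FBS; cpd pin-transferred, titration series; 72 h, 37 degrees C; CellTiter-Glo, luminescence. Data normalized, curve-fit.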
KB-3-1 tox = kills parental KB-3-1 adenocarcinoma cells. KB-3-1 viability, CellTiter-Glo ATP luminescence, 72 h. AID 1347075. Potency, µM (doses to about 46.1 µM), actives largely listed as cytotoxic. hit rate 1.4% among 400,000; further: on the % scale 0 is the no-effect control and ±100 the full control effect; nearly all actives have a fitted effect of over 60% in size
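Viability of parental KB-3-1 cells, measured by CellTiter-Glo luminescence, followed a 72 h incubation at 37 °C with pinned compounds in phenol-red-free DMEM containing 10% FBS.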
HepG2 tox = HepG2 cytotoxicity, counter-screen for TGF-b inhibitors | hit rate 0.76% among 410,000 | HepG2 CAGA-GFP viability, ATP luminescence, 18 h | Potency, µM (highest dose often 46.1 µM), inactives show top-dose activity change, negative = cytotoxicity, most hits filed as cytotoxic | AID 588856
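HepG2 CAGA-GFP cells (1000/well, DMEM with 1% FBS) received compound, then TGF-beta at 500 pg/mL final, and were incubated 18 hours at 37 degrees C. Viability was read by CellTiter-Glo luminescence. Media-only wells were set as complete cell-killing and DMSO as no toxicity.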
S2 tox = reduces viability in counter-screen for ATXN expression inhibitors. S2 cells (HEK-293 line with an ATXN2-luciferase reporter) viability, CellTiter-Fluor protease fluorescence, 24 h. Potency, µM (highest dose often 56.7 µM), hits mostly cytotoxic. hit rate 0.49% among 400,000. AID 651635; further: nearly all actives have a fitted effect of over 40% in size
ATXN2 expr inh = reduces ATXN2 reporter expression in HEK-293 cells. HEK-293 ATXN2-luciferase reporter, luminescence, 24 h. Potency, µM (top dose mostly 57 µM), for inactives: top-dose activity change, negative = inhibition, actives largely listed as inhibitors. hit rate 0.72% among 360,000; further: on the % scale 0 is the no-effect control and ±100 the full control effect; nearly all actives have a fitted effect of over 55% in size
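qHTS (up to 57 uM final) was run with 24 h compound exposure of reporter cells at 37 °C. Each well was multiplexed: SteadyGlo luminescence measured ATXN2-luciferase expression after a fluorogenic Gly-Phe-AFC viability readout (25 uM final).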
* marks the source's active call; other numbers are inactive results. Shown are actives, neighbours in structure and some others; about 5.9% of the full set was active somewhere. The call rests on the fitted dose curve; in most records, active means well fitted curve in the direction sought with a large enough effect; inconclusive means small, poorly fitted or top-dose-only effect, or another doubt; inactive means no such curve, though single readings can be large; an effect the other way counts as inactive or inconclusive. Potency means the concentration at half of the fitted maximal effect.

`CCS(=O)(=O)N1Cc2ccccc2CC1C(=O)Nc1nc2ccc(C)cc2s1` (stereo not given) gave TGFb inhibitor 0.0%, KB-V1 cytotox 7.31µM*, KB-3-1 tox inconclusive, HepG2 tox -9.8%, S2 tox inactive and ATXN2 expr inh 31.3%.
For CC(=O)Nc1ccn(C2OC(C(COC(C)=O)NC(=O)C3CCCN3C(=O)OC(C)(C)C)C(OC(C)=O)C2OC(C)=O)c(=O)n1 (stereo not given) the results were TGFb inhibitor -5.1% and HepG2 tox 0.5%.
Screening Cc1cc(C(=O)CN2C(=O)CN(C)C2=O)c(C)n1-c1cccc(S(=O)(=O)N2CCOCC2)c1 returned TGFb inhibitor -1.8%, KB-V1 cytotox inactive, KB-3-1 tox inactive, HepG2 tox -2.4% and S2 tox inactive.
For COc1ccccc1C1c2ccc3ccccc3c2Oc2ncn(CCCO)c(=N)c21 (stereo not given) the results were TGFb inhibitor 0.0%, KB-V1 cytotox inactive, KB-3-1 tox inactive, HepG2 tox -32.3%, S2 tox 20µM* and ATXN2 expr inh -30.2%.
Screening CCc1nc2ccc(C(=O)N3CCN(S(=O)(=O)CC)CC3)cn2c1N(CC)CCOC returned TGFb inhibitor -7.9%, KB-V1 cytotox inactive, KB-3-1 tox inactive, HepG2 tox -10.3%, S2 tox inactive and ATXN2 expr inh 15.0%.
For CCOc1ccc(NC(=O)N2CCN(C(=O)c3nsc4ccccc34)CC2)cc1 the results were TGFb inhibitor -2.2%, KB-V1 cytotox inactive, KB-3-1 tox inactive and HepG2 tox 0.6%.
For CN1CCN(c2ccc(-c3cccc4nccn34)cn2)CC1 the results were TGFb inhibitor 3.3%, KB-V1 cytotox inactive, KB-3-1 tox inactive, HepG2 tox -17.8%, S2 tox inactive and ATXN2 expr inh 15.9%.
For Cc1cccc(CNC(=O)CCCN2C(=O)CCn3nc(-c4cn(C)c5ccccc45)cc32)c1 the results were TGFb inhibitor -29.1%, KB-V1 cytotox inactive, KB-3-1 tox inconclusive, HepG2 tox -23.0%, S2 tox inactive and ATXN2 expr inh -9.3%.
C=CCn1c(SCC(=O)N(CC)C2CCS(=O)(=O)C2)nc2scc(-c3ccccc3)c2c1=O (stereo not given) was read as TGFb inhibitor inconclusive, KB-V1 cytotox 10.3µM*, KB-3-1 tox inactive, HepG2 tox -8.3%, S2 tox inactive and ATXN2 expr inh -11.0%.
Screening CCC(C)n1c(SCc2ccc(C(C)(C)C)cc2)nc2ccsc2c1=O (stereo not given) returned TGFb inhibitor 3.7% and HepG2 tox -7.3%.
For Nc1ccc2nn(-c3ccccc3)nc2c1 the results were TGFb inhibitor -28.1%, KB-V1 cytotox inactive, KB-3-1 tox inactive, HepG2 tox -23.2% and ATXN2 expr inh 27.5%.
For Cc1ccc(C)c(Cn2c(=O)n(CCCCCC(=O)NCc3ccc4c(c3)OCO4)c(=O)c3sccc32)c1 the results were TGFb inhibitor -0.4% and HepG2 tox 1.7%.
`O=C(Nc1ccc2oc(-c3ccc4ccccc4c3)nc2c1)c1ccc2c(c1)OCCO2` gave TGFb inhibitor -10.9%, KB-V1 cytotox 2.59µM*, KB-3-1 tox inactive, HepG2 tox -7.0%, S2 tox inconclusive and ATXN2 expr inh inconclusive.
CCC(C)NC(=O)C1c2ccccc2C(=O)N1Cc1cc(OC)ccc1OC (stereo not given) was read as TGFb inhibitor 12.1%, KB-V1 cytotox 7.31µM*, KB-3-1 tox inactive, HepG2 tox 1.8%, S2 tox inactive and ATXN2 expr inh 3.5%.
For S=c1nc[nH]c2c1cnn2-c1ccccc1 the results were TGFb inhibitor 32.9%, KB-V1 cytotox 8.2µM*, KB-3-1 tox inconclusive, HepG2 tox 17.5% and S2 tox inconclusive.

Screens: PubChem BioAssay, National Center for Advancing Translational Sciences (NCATS)
